From PubChem BioAssay (Tox21) come the findings set out here.

Unmarked numbers belong to inactive results. Inconclusive results are not listed. Calls of active or inactive are those of the source. Unless noted, the call rests on the fitted dose curve; in most records, active means well fitted curve in the direction sought with a large enough effect in the repeat runs; inconclusive means weak or mixed curves; inactive means no such curve, though single readings can be large; an effect the other way counts as inactive or inconclusive.

Experiment [1] can be described thus: qHTS assay for small molecule agonists of the p53 signaling pathway (AID 651631; calls by dose curve; further: nearly all actives have a fitted effect of over 15% in size; further: potency means the concentration at half of the fitted maximal effect). In short, it runs like this:
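Readout was fluorescence from the LiveBLAzer FRET substrate, applied for 2 h at room temperature after 16 h compound exposure at 37 °C. Cells were the p53RE-bla HCT-116 line, with beta-lactamase driven by p53 response elements.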
For orientation: Quantitative high-throughput screening tests each substance at several concentrations.

The nature of experiment [2]: qHTS assay for small molecules that induce genotoxicity in human embryonic kidney cells expressing luciferase-tagged ATAD5 (AID 651632). Further: nearly all actives have a fitted effect of over 15% in size. In short, it runs like this: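 HEK293T cells carrying luciferase-tagged ATAD5 were given compound or DMSO vehicle and incubated 16 hr at 37C, 5% CO2. Luciferase activity was read after 30 min at room temperature with Amplite; a rise signals genotoxic stress.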

Experiment [3] can be described thus: qHTS assay for small molecule agonists of the p53 signaling pathway - cell viability (AID 651633; calls by dose curve; further: series mostly up to about 83 µM; nearly all actives have a fitted effect of over 30% in size). The essentials:
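p53RE-bla cells were treated with compound for 16 hours at 37 C. Cytotoxicity was then measured as CellTiter-Glo luminescence after 30 min at room temperature.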

The nature of experiment [4]: qHTS assay for small molecules that induce genotoxicity in human embryonic kidney cells expressing luciferase-tagged ATAD5 - cell viability (AID 651634; calls by dose curve; further: nearly all actives have a fitted effect of over 25% in size; further: potency means the concentration at half of the fitted maximal effect). In short, it runs like this: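 HEK293T cells carrying luciferase-tagged ATAD5, 2,000 cells/well, exposed to compound for 15.5 hr at 37C. Viability read as live-cell protease activity by CellTiter-Fluor fluorescence after 30 min at 37C.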

Experiment [5] in a line: qHTS assay for small molecule disruptors of the mitochondrial membrane potential - cell viability (AID 720634; calls by dose curve;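 further: human HepG2 liver cancer cells; series mostly up to about 83 µM; nearly all actives have a fitted effect of over 20% in size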). The essentials: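 HepG2 cells, 2,000 per well, attached overnight, then treated 1 hr at 37 C, 5% CO2. Viability read as ATP by CellTiter-Glo luminescence after 30 min at room temperature. Read in the same wells as the m-MPI membrane-potential dye assay.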
A short description of experiment [6]: qHTS assay for small molecule disruptors of the mitochondrial membrane potential (AID 720635). Further: potency means the concentration at half of the fitted maximal effect. In short, it runs like this: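 HepG2 cells exposed to compound 1 hr at 37C, then Mito-MPS dye 30 min. Ratio read of aggregate (540/590 nm) versus monomer (490/535 nm) fluorescence.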
Experiment [7] is described as follows: qHTS assay to test for compound auto fluorescence at 590 nm (red) in HepG2 cells (AID 720674). The essentials:
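HepG2 cells, 2,000 per well in MEM with 10% FBS, attached overnight at 37 C, then got 23 nL compound or DMSO. After 1 hr at 37 C, 5% CO2, red fluorescence was read at 540/590 nm against Rose Bengal sodium as reference.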

A short description of experiment [8]: qHTS assay to test for compound auto fluorescence at 535 nm (green) in HepG2 cells (AID 720675).
Experiment [9] in a line: qHTS assay to test for compound auto fluorescence at 460 nm (blue) in HEK293 cells (AID 720678). In short, it runs like this:
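Intrinsic compound fluorescence is recorded in live HEK293 cultures after overnight incubation at 37C, 5% CO2, using excitation 405 nm and emission 460 nm. Values are referenced to triamterene.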

A short description of experiment [10]: qHTS assay to test for compound auto fluorescence at 590 nm (red) in HEK293 cells (AID 720679). In short, it runs like this: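 Red autofluorescence, HEK293 cells: 2,000 cells/well; attach 4-5 hr 37C; add 23 nL cpd or DMSO; incubate o/n 37C 5% CO2; read Ex540/Em590; Rose Bengal sodium reference.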
On the % scale 0 is the no-effect control and ±100 the full control effect.

For `Cc1cc(C(=O)O)ccc1[N+](=O)[O-]`, the Potency result in experiment [1], in [2], in experiment [3], in [4], in experiment [5] and in [6] was “inactive” in each case. Also, the Potency entry in experiment [7], in experiment [8] and in experiment [10] was “inactive” throughout. Further, the call in experiment [9] was inactive.

With `CC1=CCCC(C)(C)C12CCC(C)O2` (stereo unspecified), the Potency result in [1], in [2], in experiment [3], in experiment [4], in experiment [5] and in experiment [7] was “inactive” in each case. Besides, the Potency entry in [8] and in experiment [10] was “inactive” each time. For the same compound, the result in experiment [9] was inactive.

Take `CC(=O)[O][Al][O]C(C)=O`: the Potency entry in [1], in experiment [2], in [3], in experiment [4], in [5] and in experiment [7] was “inactive” each time. The Potency result in experiment [8] and in experiment [10] was “inactive” in each case. Also, in [9], the call was inactive.

On to `CCCCCCCCCCCC(=O)OC[C@@H](O)[C@H]1OC[C@H](OCCO)[C@H]1OCCO`, for which the Potency result in experiment [1], in experiment [2], in experiment [3], in experiment [4], in [5] and in experiment [6] was “inactive” each time. In addition, the Potency result in [7] and in experiment [10] was “inactive” each time. Besides, in experiment [9], the compound was called inactive.

As for `C#C[C@]1(O)CC[C@H]2[C@@H]3CCc4cc(OC5CCCC5)ccc4[C@H]3CC[C@@]21C`, the Potency result in experiment [1], in experiment [2], in experiment [3], in [4], in experiment [5] and in [7] was “inactive” throughout. Further, the Potency result in experiment [8] and in experiment [10] was “inactive” in each case. In addition, the outcome in experiment [9] was inactive.

For the compound `CCCCC(=O)OCC(=O)[C@H]1[C@H](C)C[C@H]2[C@@H]3C[C@H](F)C4=CC(=O)C=C[C@]4(C)[C@@]3(F)[C@@H](O)C[C@@]21C`, the Potency result in experiment [1], in experiment [2], in [3], in experiment [4], in experiment [5] and in [7] was “inactive” throughout. In addition, the Potency entry in [8] and in [10] was “inactive” in each case. Besides, in experiment [9], the call was inactive.

In the case of `NCC(=O)O`, the Potency result in [1], in experiment [2], in [3], in experiment [4], in experiment [5] and in experiment [6] was “inactive” each time. The Potency result in experiment [7], in experiment [8] and in experiment [10] was “inactive” each time. In addition, the outcome in experiment [9] was inactive.

Consider `O=C(c1ccc(F)cc1)C1CCN(CCn2c(=S)[nH]c3ccccc3c2=O)CC1`, for which the Potency result in experiment [1], in experiment [2], in experiment [3], in experiment [4], in experiment [5] and in [7] was “inactive” each time. Besides, the Potency result in experiment [8] and in experiment [10] was “inactive” in each case. Also, in [9], the call was inactive.

Consider `CCCCCCCN`, for which the Potency entry in experiment [1], in experiment [2], in experiment [3], in experiment [4], in [5] and in experiment [7] was “inactive” throughout. Further, the Potency entry in experiment [8] and in experiment [10] was “inactive” each time. In [9], the call was inactive.

Take `CN1C[C@H]2c3ccccc3Oc3ccc(Cl)cc3[C@@H]2C1`: the Potency in experiment [1] is 29.8 µM (active). In addition, the Potency entry in [2], in experiment [3], in experiment [4], in experiment [5], in experiment [6] and in experiment [7] was “inactive” each time. Besides, the Potency result in experiment [8] and in experiment [10] was “inactive” throughout. Besides, the result in experiment [9] was inactive.

For the compound `CC(C)(O)c1ccc(CNC(=O)c2cccnc2Oc2ccc(F)cc2)cc1`, the Potency result in [1], in experiment [2], in experiment [3], in experiment [4], in experiment [5] and in [6] was “inactive” in each case. Also, the Potency entry in experiment [7] and in experiment [10] was “inactive” each time. Also, the outcome in [9] was inactive.

As for `O=C1OC(=O)C2C3C=CC(C3)C12` (stereo unspecified), the Potency entry in experiment [1], in experiment [2], in experiment [3], in experiment [4], in experiment [5] and in experiment [6] was “inactive” in each case. Besides, the Potency result in [7], in [8] and in [10] was “inactive” in each case. Moreover, in [9], the compound was classed as inactive.

Take `CCCCCCCCCOS(=O)(=O)O`: the Potency result in experiment [1], in [2], in experiment [3], in [4], in [5] and in experiment [7] was “inactive” in each case. In addition, the Potency result in [10] was “inactive”. Also, the result in experiment [9] was inactive.

Take `OCCNCc1ccccc1`: the Potency entry in [1], in experiment [2], in experiment [3], in experiment [4], in [5] and in [6] was “inactive” each time. For the same compound, the Potency entry in experiment [7], in [8] and in experiment [10] was “inactive” each time. The compound was classed as inactive in [9].

As to `CC(CC=O)c1ccccc1` (stereo unspecified), the Potency entry in experiment [1], in experiment [2], in experiment [3], in experiment [4], in experiment [5] and in experiment [7] was “inactive” each time. In addition, the Potency entry in experiment [10] is “inactive”. Besides, the Potency in [6] was 54.5 µM (active). In experiment [9], the compound was called inactive.

On to `O=C(OCCCCCCOC(=O)c1ccccc1)c1ccccc1`, for which the Potency entry in experiment [1], in experiment [2], in experiment [3], in experiment [4], in experiment [5] and in experiment [6] was “inactive” in each case. Besides, the Potency result in experiment [7] and in [10] was “inactive” each time. In addition, the outcome in [9] was inactive.

On to `Cc1ccc(N=Nc2c(O)c(C(=O)O)cc3ccccc23)c(S(=O)(=O)O)c1`, for which the Potency result in experiment [1], in experiment [2], in experiment [3], in experiment [5], in experiment [7] and in [10] was “inactive” throughout. Besides, in experiment [4], the Potency is 11.8 µM (active). The outcome in experiment [9] was inactive.

For `CCOC(=O)c1cccnc1`, the Potency entry in experiment [1], in [2], in experiment [3], in [6], in [7] and in experiment [8] was “inactive” each time. In addition, in experiment [10], the Potency result was “inactive”. In experiment [9], the result was inactive.

Turning to `CC(=O)c1ccc2c(c1)N(CCCN1CCC(CCO)CC1)c1ccccc1S2`, the Potency entry in [1], in experiment [2], in experiment [3] and in experiment [5] was “inactive” throughout. In experiment [8], the fluorescence, % of fluorescein control was 0.043% [at 18.6 µM]. Moreover, in experiment [9], the fluorescence, % of triamterene is -0.0315% [at 18.6 µM]. In addition, the fluorescence, % of fluorescent control in experiment [10] was -0.278% [at 18.6 µM].

With `CCCCCCCCO[C@@H]1O[C@H](CO)[C@@H](O)[C@H](O)[C@H]1O`, the Potency result in [1], in experiment [2], in [3], in experiment [4], in experiment [5] and in experiment [8] was “inactive” each time. Besides, the Potency entry in experiment [10] was “inactive”. The compound was classed as inactive in experiment [9].

With `CC1OC(=O)C(C)OC1=O` (stereo unspecified), the Potency result in [1], in experiment [2], in [3], in experiment [4], in experiment [6] and in [7] was “inactive” throughout. Moreover, the Potency result in experiment [8] and in experiment [10] was “inactive” each time. Also, the compound was classed as inactive in [9].

Regarding `CN1CCN(C(c2ccccc2)c2ccccc2)CC1`, the Potency entry in experiment [1], in experiment [2], in [3], in [4] and in experiment [5] was “inactive” in each case. Moreover, in experiment [8], the fluorescence, % of fluorescein control was -0.189% [at 18.6 µM]. Moreover, in experiment [9], the fluorescence, % of triamterene is -0.0167% [at 18.6 µM]. Besides, in experiment [10], the fluorescence, % of fluorescent control was -0.0303% [at 18.6 µM].
